Rows were chosen to be rich in hits. Some 0.27% of all compounds tested hit in one or more screens of this group.
B2AR arrestin: qHTS assay of beta-arrestin-biased ligands of beta2-adrenergic receptor | Beta-2 adrenergic receptor (Homo sapiens), P07550 | beta-arrestin recruitment to beta2AR, cell-based reporter | Potency, µM (top dose mostly 46.1 µM), inactives show at the highest dose activation, usual class: activators | 330,000 tested, 0.02% active;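 further: 0% = DMSO controls and full agonism = EC100 isoproterenol or metaproterenol; nearly all actives have a fitted effect of over 65% in size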
Chronic BCR inh: qHTS Assay to Find Inhibitors of Chronic Active B-Cell Receptor Signaling. Potency, µM (doses to about 46.1 µM), without a hit: top-dose activity change, negative = inhibition, actives largely listed as inhibitors. ABC-DLBCL IkBa-CBG/CBR reporter, luminescence ratio, 4 h. 340,000 tested, 0.05% active. AID 493014, 2011; active means well fitted inhibition curve with a large enough effect in the signal ratio, with a control signal flat, not every such curve was filed as active; inconclusive means small, poorly fitted or top-dose-only effect, or effect the other way, or a change in a side signal; the % refers to the signal ratio;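 further: plate controls were basal doxycycline-induced cells for no effect and cells given 10 µM MG132 for full effect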
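Concentration-response series (up to 46 uM) were applied to TMD8 dual-reporter cells for 4 h at 37C with doxycycline. Green/red ratio, after filter-overlap correction, defined %Activity; red signal alone was normalised to basal cells and zero luminescence.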
Tb PFK inh-1: qHTS Assay to Find Inhibitors of T. brucei phosphofructokinase; T. brucei PFK, ADP-Glo luminescence; Potency, µM (series often up to 57.5 µM), for inactives: top-dose activity, negative = inhibition, hits mostly inhibitors; 330,000 tested, 0.17% active; AID 485367, 2010;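 further: 0% = uninhibited 1x PFK enzyme wells and -100% = no-enzyme wells; nearly all actives have a fitted effect of over 60% in size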
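Luminescent ADP detection (ADP-Glo, two-step: ATP depletion then ADP-to-ATP conversion for luciferase) reported PFK activity after 45 min room-temperature reaction of 1.25 nM enzyme with 0.5 mM F6P and 0.1 mM ATP at pH 8.0.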
MBNL1 CUG block: qHTS Assay for Inhibitors of MBNL1-poly(CUG) RNA binding | AID 2675, 2010 | 280,000 tested, 0.036% active | Potency, µM (series often up to 57.5 µM), without a hit: top-dose activity change, negative = inhibition, usual class: inhibitors | Muscleblind-like protein 1 (Homo sapiens), Q9NR56 | TR-FRET MBNL1-His/biotin-(CUG)12 binding, 665/545 ratio; active means well fitted inhibition curve with a large enough effect in the signal ratio, with a control signal flat, not every such curve was filed as active; inconclusive means small, poorly fitted or top-dose-only effect, or effect the other way, or a change in a side signal; inactive means no such curve, though single readings can be large or run the other way; the % refers to the signal ratio; further: on the % scale 0 is the no-effect control and ±100 the full control effect
Target sequence (Q9NR56 whole entry, looked up): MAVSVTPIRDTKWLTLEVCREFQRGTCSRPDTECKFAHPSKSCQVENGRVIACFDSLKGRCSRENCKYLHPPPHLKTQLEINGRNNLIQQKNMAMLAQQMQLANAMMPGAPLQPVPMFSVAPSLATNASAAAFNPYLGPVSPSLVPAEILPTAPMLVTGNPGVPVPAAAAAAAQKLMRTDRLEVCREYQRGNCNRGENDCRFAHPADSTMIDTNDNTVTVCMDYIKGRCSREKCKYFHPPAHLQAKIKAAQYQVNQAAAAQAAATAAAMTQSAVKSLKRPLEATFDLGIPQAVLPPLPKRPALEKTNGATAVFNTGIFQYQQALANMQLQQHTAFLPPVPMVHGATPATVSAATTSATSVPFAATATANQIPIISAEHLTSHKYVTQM
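His-tagged MBNL1 binding to biotinylated (CUG)12 RNA was measured by TR-FRET using terbium anti-His antibody (0.055 ng/ul final) and streptavidin-XL665 (5 nM final). Compounds were titrated 92 nM to 58 uM; 60 min at room temperature.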
TbPFK ATP: Tb PFK orthogonal confirmatory assay using ATP depletion (Kinase-Glo Plus) as an alternative measure of Tb PFK activity: Hit Validation; shares compounds with Tb PFK inh-1; Tb PFK enzyme, ATP depletion, Kinase-Glo Plus luminescence; Potency, µM (titrated, usually from 57.5 µM), inactives show top-dose inhibition; 1,100 tested, 47% active; AID 504636, 2011; calls by dose curve; further: nearly all actives have a fitted effect of over 60% in size
Tb PFK inh-2: Inhibitors of T. brucei phosphofructokinase: Hit Validation. shares compounds with Tb PFK inh-1. purified T. brucei PFK, ADP-Glo luminescence, 45 min. Potency, µM (highest dose often 57.5 µM), without a hit: at the highest dose activity change, negative = inhibition, hits mostly inhibitors. 1,100 tested, 41% active. AID 504637, 2011;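 further: plate controls were full PFK enzyme control for no effect and no enzyme control for full effect; nearly all actives have a fitted effect of over 60% in size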
An asterisk follows results filed as active; u = inconclusive; x = not tested or not shown; [ ] = another dose, or the depositor's remark. Unless noted, the call rests on the fitted dose curve; in most records, active means well fitted curve in the direction sought with a large enough effect; inconclusive means small, poorly fitted or top-dose-only effect, or another doubt; inactive means no such curve, though single readings can be large; an effect the other way counts as inactive or inconclusive. Potency means the concentration at half of the fitted maximal effect.

SMILES	B2AR arrestin	Chronic BCR inh	Tb PFK inh-1	MBNL1 CUG block	TbPFK ATP	Tb PFK inh-2
NNC(=O)CNc1cccc(Br)c1	0%	-1%	15µM*	4%	21µM*	u
O=C(NCc1cccc(Cl)c1)c1ccco1	0%	u	u	-3%	x	x
NS(=O)(=O)c1ccc(NC(=O)Nc2cccc(Cl)c2)cc1	0%	-5%	24µM*	u	u	u
COC(=O)N1CCN(c2ccc(C)c(C)c2)CC1	0%	u	1%	x	x	x
CC(NC(=O)C1CCN(C(=O)c2cccs2)CC1)c1ccc(S(N)(=O)=O)cc1 (stereo not given)	0%	7%	u	x	-32%	u
O=[N+]([O-])c1cn(Cc2ccc(Cl)cc2)cn1	1%	-2%	u	9%	u	u
Nc1nn2cc(-c3ccccc3)nc2c2ccccc12	0%	u	u	-4%	0%	u
Fc1ccc(C2CC(c3ccco3)=NN2c2ccccc2)cc1 (stereo not given)	0%	u	12%	12%	x	x
CCN1C(=O)N/C(=C/c2ccc(C)o2)C1=O	u	u	13µM*	16%	u	u
CC1CN(c2ccc([N+](=O)[O-])cc2Cl)CCN1 (stereo not given)	0%	-6%	9.5µM*	u	27µM*	30µM*
O=C(O)C1C2C=CC(CC2)C1C(=O)O (stereo not given)	0%	u	u	-4%	x	x
O=C(CSc1nc2ccccc2c(=O)n1Cc1ccco1)N1CCCCCC1	0%	10%	-1%	-7%	x	x
NS(=O)(=O)c1cc(C(=O)NC2CCSc3ccccc32)ccc1Cl (stereo not given)	0%	6%	u	-5%	u	u
O=C(COC(=O)Cc1cccs1)Nc1ccc(OC(F)(F)F)cc1	0%	1%	1%	x	x	x
O=C(CCS(=O)(=O)c1ccc(Br)cc1)NCc1ccco1	3%	-8%	17µM*	-9%	2.7µM*	5.4µM*
COc1ccc(NC(=O)CN2C(=O)S/C(=C/c3cccn3-c3ccc(C(=O)O)cc3)C2=O)cc1	0%	-4%	9.5µM*	3%	19µM*	u
COCCn1c(C)cc(C(=O)COC(=O)c2cc3c(s2)CCC3)c1C	0%	0%	u	0%	u	-25%
CCOC(=O)c1c(S(=O)(=O)N2CCCC(C(=O)Nc3cccc(CC)c3)C2)c(C)n(CC)c1C (stereo not given)	x	-1%	x	x	x	x
COc1cc2c(cc1O)[C@H]1Cc3ccc(OC)c(O)c3CN1CC2	x	x	x	x	1%	-1%
CCCCn1c(C)cc2c(c1=O)C1O[C@](c3ccc(OC)cc3)(Cc3cc(OC)c(OC)cc31)O2	0%[9.22 µM]	25%[9.22 µM]	1%[11.5 µM]	-1%[11.5 µM]	x	x
O=C1/C(=C/c2ccc(O)c(O)c2)Oc2cc(O)ccc21	3%	13%	u	u	-29%	u
O=C(Nc1cccc(-c2nnn(CC(=O)N3CCc4ccccc4C3)n2)c1)C1CCC1	-1%	-1%	24µM*	-2%	13µM*	u
CCCCn1c(C)cc2c(c1=O)[C@H]1O[C@](CCCC)(Cc3cc(OC)c(OC)cc31)O2	0%[9.22 µM]	-8%[9.22 µM]	2%[11.5 µM]	6%[11.5 µM]	x	x
Nc1ccc(-c2c3ccc(=O)cc-3oc3cc(O)ccc23)cc1C(=O)O	0%	u	1%	u	x	x
CC(=O)c1ccc(S(=O)(=O)N2CCN(CC(=O)Nc3ccc(Cl)c([N+](=O)[O-])c3)CC2)cc1	0%	7%	13µM*	x	u	u
SMILES	B2AR arrestin	Chronic BCR inh	Tb PFK inh-1	MBNL1 CUG block	TbPFK ATP	Tb PFK inh-2
Cc1ccc(S(=O)(=O)N(C(=O)c2ccncc2)c2ccc(OC(=O)c3ccncc3)c3ccccc23)c(C)c1	0%	u	u	12%	x	x
Cc1cc([N+](=O)[O-])nn1CCCC(=O)Nc1sc2c(c1C(N)=O)CCCC2	0%	-2%	u	-19%	27µM*	24µM*
NC(=S)N=Nc1ccc(NN=C(N)N)cc1	0%	9%	u	u	6.7µM*	13µM*
O=C(Nc1nnc(C2CC2)s1)c1cncc(Br)c1	-1%	u	16%	x	x	x
COc1ccc2nc(NC(=O)c3ccccc3[N+](=O)[O-])sc2c1	0%	u	4%	u	x	x
O=C1C(=O)N(CCCn2ccnc2)C(c2cccc(Br)c2)/C1=C(\O)c1ccc2c(c1)OCCO2 (stereo not given)	-1%	2%	u	73%	u	u
C=CCNC(=O)N1CCc2[nH]c3ccc(F)cc3c2C1	0%	u	u	1%	u	u
COc1cc2c(cc1OC)CN(C(=O)COc1ccccc1[N+](=O)[O-])CC2	0%	u	u	u	2%	-15%
CCn1c(Cc2ccccc2)nnc1SCC(=O)c1c(N)n(C2CC2)c(=O)[nH]c1=O	0%	u	3%	x	x	x
O=C(Cc1ccc(Cl)c(Cl)c1)Nc1cccc2ncccc12	-1%	u	11µM*	5%	11µM*	11µM*
COc1ccc(-n2sc3ccc(F)cc3c2=O)cc1	-1%	u	6.7µM*	x	u	u
Cc1ccc(S(=O)(=O)N2CCOCC2)cc1C(=O)OCC(=O)Nc1ccc2[nH]c(=O)[nH]c2c1	0%	6%	u	x	u	u
Cc1cc(SCC(=O)Nc2ccc3[nH]c(=O)[nH]c3c2)nc2ccccc12	0%	-3%	-4%	x	x	x
COc1cccc(-c2nc(CS(=O)(=O)CC(=O)Nc3cc(F)ccc3F)c(C)o2)c1	0%	-2%	-6%	2%	x	x
O=C(NCc1cccc(Cl)c1)c1ccc2c(c1)OCO2	0%	5%	u	-9%	24µM*	30µM*
CCN1CCN(CCC(=O)Nc2ccc(Br)cc2)CC1	0%	1%	1%	x	x	x
CCOC(=O)c1cc(-c2ccccc2)n(-c2cccc(C(=O)Nc3ccc(OC)cc3)c2)c1C	x	6%	x	x	x	x
COc1ccc(N(C)S(=O)(=O)c2cccc(C(=O)N3CCN(S(=O)(=O)c4ccc(C)cc4)CC3)c2)cc1	-1%	0%	0%	0%	x	x
COc1ccc(CCNC(=O)c2cc(=O)[nH]c3ccc(S(=O)(=O)N4CCCCC4)cc23)cc1OC	x	0%	x	x	x	x
COc1ccccc1OCc1ccc(C(=O)Nc2ccc(C)c(C)c2)o1	x	9%	x	x	x	x
